Article PMC11102866, “Nucleosome-bound NR5A2 structure reveals pioneer factor mechanism by DNA minor groove anchor competition”

B1: 87 (nucleosome)
DNA 1: ATCCTGGAGAATCCCGGTGCCGAGGCCGCTCAATTGGTCGTAGACAGCTCTAGCACCGCTTAAACGCACGTACGCGCTGTCCCCCGCGTTCAAGGCCACAAGGGGATTACTCCCTAGTCTCCAGGCACGTGTCAGATATATACATCCTGTGAT
DNA 2: ATCACAGGATGTATATATCTGACACGTGCCTGGAGACTAGGGAGTAATCCCCTTGTGGCCTTGAACGCGGGGGACAGCGCGTACGTGCGTTTAAGCGGTGCTAGAGCTGTCTACGACCAATTGAGCGGCCTCGGCACCGGGATTCTCCAGGAT
modifications: reconstituted with mouse histones H2A, H2B, H3.3 and H4
B2: 88 (nucleosome)
DNA 1: ATCCTGGAGAATCCCGGTGCCGAGGCCGCTCAATTGGTCGTAGACAGCTCTAGCACCGCTTAAACGCACGTACGCGCTGTCCCCCGCGTTTCAAGGCCAAAGGGGATTACTCCCTAGTCTCCAGGCACGTGTCAGATATATACATCCTGTGAT
DNA 2: ATCACAGGATGTATATATCTGACACGTGCCTGGAGACTAGGGAGTAATCCCCTTTGGCCTTGAAACGCGGGGGACAGCGCGTACGTGCGTTTAAGCGGTGCTAGAGCTGTCTACGACCAATTGAGCGGCCTCGGCACCGGGATTCTCCAGGAT
modifications: reconstituted with mouse histones H2A, H2B, H3.3 and H4
B3: 89 (nucleosome)
DNA 1: ATCCTGGAGAATCCCGGTGCCGAGGCCGCTCAATTGGTCGTAGACAGCTCTAGCACCGCTTAAACGCACGTACGCGCTGTCCCCCGCGTTTTCAAGGCCAAGGGGATTACTCCCTAGTCTCCAGGCACGTGTCAGATATATACATCCTGTGAT
DNA 2: ATCACAGGATGTATATATCTGACACGTGCCTGGAGACTAGGGAGTAATCCCCTTGGCCTTGAAAACGCGGGGGACAGCGCGTACGTGCGTTTAAGCGGTGCTAGAGCTGTCTACGACCAATTGAGCGGCCTCGGCACCGGGATTCTCCAGGAT
modifications: reconstituted with mouse histones H2A, H2B, H3.3 and H4
B4: 90 (nucleosome)
DNA 1: ATCCTGGAGAATCCCGGTGCCGAGGCCGCTCAATTGGTCGTAGACAGCTCTAGCACCGCTTAAACGCACGTACGCGCTGTCCCCCGCGTTTTTCAAGGCCAGGGGATTACTCCCTAGTCTCCAGGCACGTGTCAGATATATACATCCTGTGAT
DNA 2: ATCACAGGATGTATATATCTGACACGTGCCTGGAGACTAGGGAGTAATCCCCTGGCCTTGAAAAACGCGGGGGACAGCGCGTACGTGCGTTTAAGCGGTGCTAGAGCTGTCTACGACCAATTGAGCGGCCTCGGCACCGGGATTCTCCAGGAT
modifications: reconstituted with mouse histones H2A, H2B, H3.3 and H4
B5: 91 (nucleosome)
DNA 1: ATCCTGGAGAATCCCGGTGCCGAGGCCGCTCAATTGGTCGTAGACAGCTCTAGCACCGCTTAAACGCACGTACGCGCTGTCCCCCGCGTTTTATCAAGGCCAGGGATTACTCCCTAGTCTCCAGGCACGTGTCAGATATATACATCCTGTGAT
DNA 2: ATCACAGGATGTATATATCTGACACGTGCCTGGAGACTAGGGAGTAATCCCTGGCCTTGATAAAACGCGGGGGACAGCGCGTACGTGCGTTTAAGCGGTGCTAGAGCTGTCTACGACCAATTGAGCGGCCTCGGCACCGGGATTCTCCAGGAT
modifications: reconstituted with mouse histones H2A, H2B, H3.3 and H4
B6: 11 (nucleosome)
DNA 1: ATCCTGGAGAATCTCAAGGCCAAGGCCGCTCAATTGGTCGTAGACAGCTCTAGCACCGCTTAAACGCACGTACGCGCTGTCCCCCGCGTTTTAACCGCCAAGGGGATTACTCCCTAGTCTCCAGGCACGTGTCAGATATATACATCCTGTGAT
DNA 2: ATCACAGGATGTATATATCTGACACGTGCCTGGAGACTAGGGAGTAATCCCCTTGGCGGTTAAAACGCGGGGGACAGCGCGTACGTGCGTTTAAGCGGTGCTAGAGCTGTCTACGACCAATTGAGCGGCCTTGGCCTTGAGATTCTCCAGGAT
modifications: reconstituted with mouse histones H2A, H2B, H3.3 and H4
B7: 92 (nucleosome)
DNA 1: ATCCTGGAGAATCCCGGTGCCGAGGCCGCTCAATTGGTCGTAGACAGCTCTAGCACCGCTTAAACGCACGTACGCGCTGTCCCCCGCGTTTTAATCAAGGCCAGGATTACTCCCTAGTCTCCAGGCACGTGTCAGATATATACATCCTGTGAT
DNA 2: ATCACAGGATGTATATATCTGACACGTGCCTGGAGACTAGGGAGTAATCCTGGCCTTGATTAAAACGCGGGGGACAGCGCGTACGTGCGTTTAAGCGGTGCTAGAGCTGTCTACGACCAATTGAGCGGCCTCGGCACCGGGATTCTCCAGGAT
modifications: reconstituted with mouse histones H2A, H2B, H3.3 and H4
B8: 93 (nucleosome)
DNA 1: ATCCTGGAGAATCCCGGTGCCGAGGCCGCTCAATTGGTCGTAGACAGCTCTAGCACCGCTTAAACGCACGTACGCGCTGTCCCCCGCGTTTTAACTCAAGGCCAGATTACTCCCTAGTCTCCAGGCACGTGTCAGATATATACATCCTGTGAT
DNA 2: ATCACAGGATGTATATATCTGACACGTGCCTGGAGACTAGGGAGTAATCTGGCCTTGAGTTAAAACGCGGGGGACAGCGCGTACGTGCGTTTAAGCGGTGCTAGAGCTGTCTACGACCAATTGAGCGGCCTCGGCACCGGGATTCTCCAGGAT
modifications: reconstituted with mouse histones H2A, H2B, H3.3 and H4

Molecular target: NR5A2 wild type;histone octamer (Homo sapiens;, UniProt O00482;C0HKE1;Q6ZWY9;P84244;P62806 1-541;2-130;2-126;2-136;2-103, |)
Experiment: SeEN-seq (EMSA of nucleosome library followed by sequencing); 0.8 uM human NR5A2; 20 mM Tris-HCl pH 7.5, 120 mM NaCl, 1 mM MgCl2, 10 uM ZnCl2, 1 mM DTT, 100 ug/ml BSA, room temperature, 30 min; 0.1 uM nucleosome library; high values mean tight binding

Binder	binding signal
B1	0.601 log2 enrichment (bound/unbound, relative to Widom 601)
B2	0.636 log2 enrichment (bound/unbound, relative to Widom 601)
B3	0.658 log2 enrichment (bound/unbound, relative to Widom 601)
B4	0.821 log2 enrichment (bound/unbound, relative to Widom 601)
B5	0.711 log2 enrichment (bound/unbound, relative to Widom 601)
B6	4.08 log2 enrichment (bound/unbound, relative to Widom 601)
B7	0.711 log2 enrichment (bound/unbound, relative to Widom 601)
B8	0.842 log2 enrichment (bound/unbound, relative to Widom 601)

Molecular target: mouse Nr5a2 wild type;histone octamer (Mus musculus;, UniProt P45448;C0HKE1;Q6ZWY9;P84244;P62806 1-560;2-130;2-126;2-136;2-103, |)
Experiment: SeEN-seq (EMSA of nucleosome library followed by sequencing); 1.2 uM mouse Nr5a2; 20 mM Tris-HCl pH 7.5, 120 mM NaCl, 1 mM MgCl2, 10 uM ZnCl2, 1 mM DTT, 100 ug/ml BSA, room temperature, 30 min; 0.1 uM nucleosome library; high values mean tight binding

Binder	binding signal
B1	0.435 log2 enrichment (bound/unbound, relative to Widom 601)
B2	0.614 log2 enrichment (bound/unbound, relative to Widom 601)
B3	0.574 log2 enrichment (bound/unbound, relative to Widom 601)
B4	0.52 log2 enrichment (bound/unbound, relative to Widom 601)
B5	0.746 log2 enrichment (bound/unbound, relative to Widom 601)
B6	4.04 log2 enrichment (bound/unbound, relative to Widom 601)
B7	0.905 log2 enrichment (bound/unbound, relative to Widom 601)
B8	0.875 log2 enrichment (bound/unbound, relative to Widom 601)
